Paper PMC7819943, “Rice protein-binding microarrays: a tool to detect cis-acting elements near promoter regions in rice”
The full ranking holds about 68,000 sequences; the median of “fluorescence intensity (a.u.)” is about 9,100, and the highest 2% start at about 16,000. This excerpt belongs to a sample that is enriched for the highest values.

Target: OsWRKY34 (Oryza sativa, UniProt Q0JBA9 1-250)
Assay: protein-binding microarray (RPBM); PBS, 2% BSA, 51.3 ng/ul salmon testes DNA, 50 uM zinc acetate, 200 nM TF, 25 C, 1 h; high values mean tight binding
Conditions: protein: recombinant; tags: N-terminal polyhistidine and DsRed monomer fusion (pET32a); label: CyDye5-dUTP incorporated in the synthesized complementary strand; 3' TTTTT single-stranded linker to array surface; dsDNA, one strand shown
Procedure, shortened: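 Binding signal is reported as fluorescence intensity per feature (arbitrary units) from an Axon 4000B scanner. Incubation used 200 nM of each Ni–NTA-purified, N-terminally polyhistidine- and DsRed-fused transcription factor from E. coli BL21-CodonPlus on a double-stranded custom Agilent array for 1 h at 25 °C, with 50 µM zinc acetate in the buffer, followed by washing.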

Sequence of OsWRKY34 (Q0JBA9 entry or part of it): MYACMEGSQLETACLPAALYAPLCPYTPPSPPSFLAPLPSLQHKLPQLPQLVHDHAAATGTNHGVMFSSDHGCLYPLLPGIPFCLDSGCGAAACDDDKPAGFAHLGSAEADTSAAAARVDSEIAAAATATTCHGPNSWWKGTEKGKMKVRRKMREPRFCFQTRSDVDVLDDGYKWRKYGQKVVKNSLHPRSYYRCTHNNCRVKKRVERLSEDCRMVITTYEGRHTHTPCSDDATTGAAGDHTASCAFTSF

Question: Which binding signal does the source give for “AGGGAGGCGTAGGTTGTGGTCGTTGTTGCGGTTTGGAGTTCGGAGTCACCTAGTGCAG” here?
Answer: 8250 fluorescence intensity (a.u.)

Question: With “GTGGGCGTGGGCCCCGCGTCCTGTGGTGGTGGTGGGTGCTCGGAGTCACCTAGTGCAG” as the sequence, how does the binding signal read?
Answer: 9200 fluorescence intensity (a.u.)

Question: For “GTTGCATTTGCCGCTGCGACACGGACCCCGCCTTAATAACCGGAGTCACCTAGTGCAG”, which binding signal is on record?
Answer: 9020 fluorescence intensity (a.u.)

Question: With “TGGATGGCCTTTTGTCTCTTTGTATATTATATATTTAGTTCGGAGTCACCTAGTGCAG” as the sequence, how does the binding signal read?
Answer: 8260 fluorescence intensity (a.u.)

Question: For “ACCAGCTTTCTTTCTCGTGCTTTCCTCTTCTTCTTTTTTTCGGAGTCACCTAGTGCAG”, which binding signal is on record?
Answer: 10900 fluorescence intensity (a.u.)

Question: Which binding signal does the source give for “ATCCGATTTTTTTTCGCAATCTCCGAAATTTCACTTCTATCGGAGTCACCTAGTGCAG” here?
Answer: 11200 fluorescence intensity (a.u.)

Question: For “CGCCTGCCTGCCGCCACCGCCACTCCACTTTGCTTCACCGCGGAGTCACCTAGTGCAG”, which binding signal is on record?
Answer: 9570 fluorescence intensity (a.u.)

Question: For “TATGGTATTTGGGTTAAAGAACGAAAATCGAACTCGCTGTCGGAGTCACCTAGTGCAG”, which binding signal is on record?
Answer: 8160 fluorescence intensity (a.u.)

Question: For “GTGTTTGGTTGGGTAATTTTGCAGGTGTTGCTCGTCAATTCGGAGTCACCTAGTGCAG”, which binding signal is on record?
Answer: 10200 fluorescence intensity (a.u.)

Question: For “CTTTAATAGTATAGCCAACTACTACCTCGGAATCACCTATCGGAGTCACCTAGTGCAG”, which binding signal is on record?
Answer: 20300 fluorescence intensity (a.u.)

Question: “TTGGGGTTGGCGGGAATTAGGGTTTCGTTGGTGGGGTTTTCGGAGTCACCTAGTGCAG” was tested. Which binding signal did it give?
Answer: 25900 fluorescence intensity (a.u.)

Question: With “ATTTTTTCCTCTAATTAAGTCATATCACATCAATTGTTTTCGGAGTCACCTAGTGCAG” as the sequence, how does the binding signal read?
Answer: 10200 fluorescence intensity (a.u.)

Question: For “AGATTGTGGTGGGTGTTGATTGTGGTGATCTTGTCCCCTCCGGAGTCACCTAGTGCAG”, which binding signal is on record?
Answer: 13000 fluorescence intensity (a.u.)

Question: With “GAACGGTCAAACATGTGTTAAAAAGTCAACGGTGTTAAACCGGAGTCACCTAGTGCAG” as the sequence, how does the binding signal read?
Answer: 9470 fluorescence intensity (a.u.)

Question: For “TTCTTGGCCCGCTAACTCATGATGGTTTTATCCAGATCGTCGGAGTCACCTAGTGCAG”, which binding signal is on record?
Answer: 9880 fluorescence intensity (a.u.)

Question: How did the binding signal turn out when “CGCGGGAATCGGCCGGCGACGTGGGGAGGTGGGGAGGAGACGGAGTCACCTAGTGCAG” was run?
Answer: 8900 fluorescence intensity (a.u.)

Question: How did the binding signal turn out when “TATATATATTTATCACCGGTTTATTTTGGTCTGGTCTTTTCGGAGTCACCTAGTGCAG” was run?
Answer: 13000 fluorescence intensity (a.u.)

Question: For “ATGACATGTCATGGGACTTACTTTACATGGTTTTGAATACCGGAGTCACCTAGTGCAG”, which binding signal is on record?
Answer: 8140 fluorescence intensity (a.u.)

Question: How did the binding signal turn out when “ACTAAACTCTGCCTTCATCATATTCCCAGCTGGTAACTCTCGGAGTCACCTAGTGCAG” was run?
Answer: 10300 fluorescence intensity (a.u.)

Question: “GTCCGCATCTCATCCTTCCGCAAGTCCGTATCTCATCCCTCGGAGTCACCTAGTGCAG” was tested. Which binding signal did it give?
Answer: 10400 fluorescence intensity (a.u.)

Question: Which binding signal does the source give for “GTCAACTGCCTATCCTAGATATCTATCACTACCGAAAGCCCGGAGTCACCTAGTGCAG” here?
Answer: 8930 fluorescence intensity (a.u.)

Question: For “GCAGCTCTACTGTTTTCCGCTTCCATCTTCTTCCTTTCTTCGGAGTCACCTAGTGCAG”, which binding signal is on record?
Answer: 16700 fluorescence intensity (a.u.)

Question: Which binding signal does the source give for “GGAAGATTACCCTGTTTACCACTCACTGTACGATGATTATCGGAGTCACCTAGTGCAG” here?
Answer: 9260 fluorescence intensity (a.u.)

Question: With “GCGGCGGTGGGGATGGGGATAGGGCGGCGGCGGCGGATGGCGGAGTCACCTAGTGCAG” as the sequence, how does the binding signal read?
Answer: 13600 fluorescence intensity (a.u.)

Question: For “CCTCTGGTCACGCATTCTACACAGAATCTCTGGTTTTCCCCGGAGTCACCTAGTGCAG”, which binding signal is on record?
Answer: 9500 fluorescence intensity (a.u.)

Question: How did the binding signal turn out when “CTCTCGCCCTTCGCGCTGACCTCCTCACAGCTGCTCTCGCCGGAGTCACCTAGTGCAG” was run?
Answer: 8440 fluorescence intensity (a.u.)

Question: Which binding signal does the source give for “TTATGGTTGTTTTCTTCGGTTCTTTGTTTTTTTAAAAAAACGGAGTCACCTAGTGCAG” here?
Answer: 11600 fluorescence intensity (a.u.)

Question: With “TGACGCCGTTGACTTTTTTAAACATGTTTGATCGTTCGTCCGGAGTCACCTAGTGCAG” as the sequence, how does the binding signal read?
Answer: 35900 fluorescence intensity (a.u.)

Question: Which binding signal does the source give for “TGAGTTTTTGTTTGTATTGTTTGACTACTCGTCTTATTCACGGAGTCACCTAGTGCAG” here?
Answer: 10400 fluorescence intensity (a.u.)

Question: Which binding signal does the source give for “GCTAGATTGGATAAGGAGGGGAGGAGGGTGGAGGGGAGGGCGGAGTCACCTAGTGCAG” here?
Answer: 22700 fluorescence intensity (a.u.)

Question: “GGCGGATTTCGGTTTCTTCGTGTGTTTGTTGGTTGCGTTGCGGAGTCACCTAGTGCAG” was tested. Which binding signal did it give?
Answer: 12700 fluorescence intensity (a.u.)

Question: “TGAGTTGTTTTGTTGATAGGTATAGATATGAATCGAATTACGGAGTCACCTAGTGCAG” was tested. Which binding signal did it give?
Answer: 8950 fluorescence intensity (a.u.)

Question: “GGCCTCATTCTGGGATCGTTTTATGGTGGGGTTATCGTTACGGAGTCACCTAGTGCAG” was tested. Which binding signal did it give?
Answer: 20600 fluorescence intensity (a.u.)

Question: “GCCTCGCCCTCGCGTCGTCACCTCTCGCCATGGCCCACTACGGAGTCACCTAGTGCAG” was tested. Which binding signal did it give?
Answer: 9950 fluorescence intensity (a.u.)

Question: “GAGCTTCCTATCGCGCCGCCGCGTGCGTACGTGTTTGATCCGGAGTCACCTAGTGCAG” was tested. Which binding signal did it give?
Answer: 11000 fluorescence intensity (a.u.)

Question: How did the binding signal turn out when “ATTTGCACCTGTTGAATGGGCATGTCTTGTGTGTGTTTCTCGGAGTCACCTAGTGCAG” was run?
Answer: 8400 fluorescence intensity (a.u.)

Question: With “TACCCCTCCGTTTCATATGATAAGTTGTTTGACTTTTTTTCGGAGTCACCTAGTGCAG” as the sequence, how does the binding signal read?
Answer: 14300 fluorescence intensity (a.u.)

Question: Which binding signal does the source give for “CGATCGGAGGAGGAGGCGGCGGGGAGGGAGGAGGAGGATGCGGAGTCACCTAGTGCAG” here?
Answer: 10800 fluorescence intensity (a.u.)

Question: For “ACATCTTATTTCCCTGGGTGGGGAGATTCTAGTTAAAATTCGGAGTCACCTAGTGCAG”, which binding signal is on record?
Answer: 19000 fluorescence intensity (a.u.)

Question: How did the binding signal turn out when “GATGTTGTTTCCTTTCTTTGGTGGTTTGGTTTGGTTGGGTCGGAGTCACCTAGTGCAG” was run?
Answer: 29300 fluorescence intensity (a.u.)

Question: For “GACACTAGGACAGTACGTAGCTACCTCTCCACTGCTCTGCCGGAGTCACCTAGTGCAG”, which binding signal is on record?
Answer: 8730 fluorescence intensity (a.u.)

Question: Which binding signal does the source give for “TGCTGCTGGTTACTTGTATTAATACATTATAGAAAATGAGCGGAGTCACCTAGTGCAG” here?
Answer: 8070 fluorescence intensity (a.u.)
